Laboratory results as given in the supplement of paper PMC4466140.

These binders were tested against CaNbp2 (assay: SPOT peptide array binding signal intensity (averaged, normalized) (arbitrary units (background-subtracted, floor 0; scale differs between SH3 domains)); higher = stronger binding of the SH3 domain to the peptide).
Description: (§1)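 GST-tagged SH3 domains from S. cerevisiae (Sc), A. gossypii (Ag), C. albicans (Ca) and S. pombe (Sp) were incubated at 10 ug/ml overnight at 4 C on cellulose SPOT membranes carrying 292 synthetic 15-mer peptides mined from the S. cerevisiae proteome (cysteines replaced by serines). Binding was detected with anti-GST antibody, HRP secondary and chemiluminescence, quantified with Genespotter, and reported as normalized spot intensities averaged over biological replicates.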

| Binder | SPOT peptide array binding signal intensity |
| --- | --- |
| QQNRPLPQLPNRNNR | 100 |

What follows are binders tested against CaRvs167 in the same assay as above.
Description: as §1

| Binder | SPOT peptide array binding signal intensity |
| --- | --- |
| QQNRPLPQLPNRNNR | 1040 |

The binders below were run against CaRvs167-3 in the same assay as above.
Description: as §1

| Binder | SPOT peptide array binding signal intensity |
| --- | --- |
| QQNRPLPQLPNRNNR | 1.75 |

Each binder was assayed against CaSho1 in the same assay as above.
Description: as §1

| Binder | SPOT peptide array binding signal intensity |
| --- | --- |
| QQNRPLPQLPNRNNR | 658 |

The binders below were run against CaSla1-D1-D2 in the same assay as above.
Description: as §1

| Binder | SPOT peptide array binding signal intensity |
| --- | --- |
| QQNRPLPQLPNRNNR | 738 |

What follows are binders tested against CaSla1-D3 in the same assay as above.
Description: as §1

| Binder | SPOT peptide array binding signal intensity |
| --- | --- |
| QQNRPLPQLPNRNNR | 3.25 |

These binders were tested against ScAbp1 in the same assay as above.
Description: as §1

| Binder | SPOT peptide array binding signal intensity |
| --- | --- |
| QQNRPLPQLPNRNNR | 62 |

Each binder was assayed against ScBbc1 in the same assay as above.
Description: as §1

| Binder | SPOT peptide array binding signal intensity |
| --- | --- |
| QQNRPLPQLPNRNNR | 65 |

What follows are binders tested against ScBem1-D1 in the same assay as above.
Description: as §1

| Binder | SPOT peptide array binding signal intensity |
| --- | --- |
| QQNRPLPQLPNRNNR | 9 |

Each binder was assayed against ScBzz1-D1 in the same assay as above.
Description: as §1

| Binder | SPOT peptide array binding signal intensity |
| --- | --- |
| QQNRPLPQLPNRNNR | 25 |

The binders below were run against ScBzz1-D2 in the same assay as above.
Description: as §1

| Binder | SPOT peptide array binding signal intensity |
| --- | --- |
| QQNRPLPQLPNRNNR | 21 |

These binders were tested against ScCyk3 in the same assay as above.
Description: as §1

| Binder | SPOT peptide array binding signal intensity |
| --- | --- |
| QQNRPLPQLPNRNNR | 4 |

These binders were tested against ScFus1 in the same assay as above.
Description: as §1

| Binder | SPOT peptide array binding signal intensity |
| --- | --- |
| QQNRPLPQLPNRNNR | 22 |

The binders below were run against ScHof1 in the same assay as above.
Description: as §1

| Binder | SPOT peptide array binding signal intensity |
| --- | --- |
| QQNRPLPQLPNRNNR | 70.2 |

The binders below were run against ScHse1 in the same assay as above.
Description: as §1

| Binder | SPOT peptide array binding signal intensity |
| --- | --- |
| QQNRPLPQLPNRNNR | ≤ 0 |

Each binder was assayed against ScLsb1 in the same assay as above.
Description: as §1

| Binder | SPOT peptide array binding signal intensity |
| --- | --- |
| QQNRPLPQLPNRNNR | 95 |

Each binder was assayed against ScLsb2 in the same assay as above.
Description: as §1

| Binder | SPOT peptide array binding signal intensity |
| --- | --- |
| QQNRPLPQLPNRNNR | 36.5 |

The binders below were run against ScLsb3 in the same assay as above.
Description: as §1

| Binder | SPOT peptide array binding signal intensity |
| --- | --- |
| QQNRPLPQLPNRNNR | 6550 |

Each binder was assayed against ScLsb4 in the same assay as above.
Description: as §1

| Binder | SPOT peptide array binding signal intensity |
| --- | --- |
| QQNRPLPQLPNRNNR | 1180 |

What follows are binders tested against ScMyo3 in the same assay as above.
Description: as §1

| Binder | SPOT peptide array binding signal intensity |
| --- | --- |
| QQNRPLPQLPNRNNR | ≤ 0 |

What follows are binders tested against ScMyo5 in the same assay as above.
Description: as §1

| Binder | SPOT peptide array binding signal intensity |
| --- | --- |
| QQNRPLPQLPNRNNR | ≤ 0 |

Each binder was assayed against ScNbp2 in the same assay as above.
Description: as §1

| Binder | SPOT peptide array binding signal intensity |
| --- | --- |
| QQNRPLPQLPNRNNR | 23 |

The binders below were run against ScPex13 in the same assay as above.
Description: as §1

| Binder | SPOT peptide array binding signal intensity |
| --- | --- |
| QQNRPLPQLPNRNNR | 1010 |

These binders were tested against ScRvs167 in the same assay as above.
Description: as §1

| Binder | SPOT peptide array binding signal intensity |
| --- | --- |
| QQNRPLPQLPNRNNR | 1370 |

The binders below were run against ScSho1 in the same assay as above.
Description: as §1

| Binder | SPOT peptide array binding signal intensity |
| --- | --- |
| QQNRPLPQLPNRNNR | 6410 |

These binders were tested against ScSla1-D1-D2 in the same assay as above.
Description: as §1

| Binder | SPOT peptide array binding signal intensity |
| --- | --- |
| QQNRPLPQLPNRNNR | 383 |

What follows are binders tested against ScSla1-D3 in the same assay as above.
Description: as §1

| Binder | SPOT peptide array binding signal intensity |
| --- | --- |
| QQNRPLPQLPNRNNR | 2 |

These binders were tested against SpAbp1-D1 in the same assay as above.
Description: as §1

| Binder | SPOT peptide array binding signal intensity |
| --- | --- |
| QQNRPLPQLPNRNNR | 17 |

These binders were tested against SpBbc1 in the same assay as above.
Description: as §1

| Binder | SPOT peptide array binding signal intensity |
| --- | --- |
| QQNRPLPQLPNRNNR | 28 |

The binders below were run against SpBzz1-D1 in the same assay as above.
Description: as §1

| Binder | SPOT peptide array binding signal intensity |
| --- | --- |
| QQNRPLPQLPNRNNR | 450 |

What follows are binders tested against SpBzz1-D2 in the same assay as above.
Description: as §1

| Binder | SPOT peptide array binding signal intensity |
| --- | --- |
| QQNRPLPQLPNRNNR | 1.5 |

Each binder was assayed against SpCyk3 in the same assay as above.
Description: as §1

| Binder | SPOT peptide array binding signal intensity |
| --- | --- |
| QQNRPLPQLPNRNNR | 123 |

Each binder was assayed against SpHof1 in the same assay as above.
Description: as §1

| Binder | SPOT peptide array binding signal intensity |
| --- | --- |
| QQNRPLPQLPNRNNR | 1520 |

What follows are binders tested against SpHof1-2 in the same assay as above.
Description: as §1

| Binder | SPOT peptide array binding signal intensity |
| --- | --- |
| QQNRPLPQLPNRNNR | 1990 |

The binders below were run against SpHof1-3 in the same assay as above.
Description: as §1

| Binder | SPOT peptide array binding signal intensity |
| --- | --- |
| QQNRPLPQLPNRNNR | 1170 |

These binders were tested against SpHse1 in the same assay as above.
Description: as §1

| Binder | SPOT peptide array binding signal intensity |
| --- | --- |
| QQNRPLPQLPNRNNR | 14 |

The binders below were run against SpLsb1 in the same assay as above.
Description: as §1

| Binder | SPOT peptide array binding signal intensity |
| --- | --- |
| QQNRPLPQLPNRNNR | 82.8 |

These binders were tested against SpLsb4 in the same assay as above.
Description: as §1

| Binder | SPOT peptide array binding signal intensity |
| --- | --- |
| QQNRPLPQLPNRNNR | 6900 |

Each binder was assayed against SpMyo1 in the same assay as above.
Description: as §1

| Binder | SPOT peptide array binding signal intensity |
| --- | --- |
| QQNRPLPQLPNRNNR | 45.8 |

What follows are binders tested against SpNbp2 in the same assay as above.
Description: as §1

| Binder | SPOT peptide array binding signal intensity |
| --- | --- |
| QQNRPLPQLPNRNNR | 20 |

These binders were tested against SpPex13 in the same assay as above.
Description: as §1

| Binder | SPOT peptide array binding signal intensity |
| --- | --- |
| QQNRPLPQLPNRNNR | 3.5 |

Each binder was assayed against SpRvs167 in the same assay as above.
Description: as §1

| Binder | SPOT peptide array binding signal intensity |
| --- | --- |
| QQNRPLPQLPNRNNR | 2080 |

Each binder was assayed against SpSla1-D1-D2 in the same assay as above.
Description: as §1

| Binder | SPOT peptide array binding signal intensity |
| --- | --- |
| QQNRPLPQLPNRNNR | 333 |

Each binder was assayed against SpSla1-D3 in the same assay as above.
Description: as §1

| Binder | SPOT peptide array binding signal intensity |
| --- | --- |
| QQNRPLPQLPNRNNR | 7 |
